Potency and outcome data for 16 compounds are collected here from PubChem BioAssay (Tox21).

Several values for one entry are separate records, joined by “and”; a condition that tells them apart may be missing. Identical values can stand only once. Records with an inconclusive call do not appear. Activity calls are given as the source filed them. Calls come from the whole dose curve; as a rule, active = well fitted curve in the direction sought with a large enough effect in the repeat runs; inconclusive = weak or mixed curves; inactive = no such curve, though single readings can be large; an effect the other way counts as inactive or inconclusive.

Assay [1] is described as follows: A CellTox Green Cytotoxicity Assay to monitor cytotoxicity in HEK293 cells - 24 hour (AID 1224875). Note: series mostly up to about 77 µM; nearly all actives have a fitted effect of over 45% in size. A digest of the protocol:
(§1)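 Each value comes from one timepoint of a single continuous run in which HEK293 cells with CellTox Green were exposed to compound for up to 40 h at 37 C, dye fluorescence rising with cell death.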

Assay [2] is described as follows: A CellTox Green Cytotoxicity Assay to monitor cytotoxicity in HepG2 cells - 16 hour (AID 1224876). Note: nearly all actives have a fitted effect of over 45% in size. The method in brief: (§2)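 Continuous culture of HepG2 cells with a membrane-impermeant DNA dye; rising fluorescence marks dead cells. Compound exposure lasted up to 40 h at 37 C, with reads every 8 h from 0 h.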
Assay [3] is described as follows: qHTS RealTime-Glo MT Cell Viability Assay in HepG2 cells - 32 hour (AID 1224877). Note: nearly all actives have a fitted effect of over 55% in size. A digest of the protocol: (§3)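 Tox21 10K library screened in qHTS format on HepG2 cells carrying RealTime-Glo reagents. Compounds were added after a 5 h preincubation, and the luminescent signal from continuous culture was measured repeatedly during 40 h treatment.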
Assay [4] is described as follows: A CellTox Green Cytotoxicity Assay to monitor cytotoxicity in HepG2 cells - 40 hour (AID 1224879). Note: nearly all actives have a fitted effect of over 40% in size. The method in brief: as §2
Assay [5] can be described thus: qHTS RealTime-Glo MT Cell Viability Assay in HEK293 cells - 0 hour (AID 1224880). Note: top concentration of the series differs between compounds; nearly all actives have a fitted effect of over 45% in size. A digest of the protocol:
(§4)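 qHTS format; HEK293 cells with NanoLuc/prosubstrate reagent, 37 C/5% CO2 for 5 h pre-dosing; compounds 23 nL in DMSO; luminescence at each time point reflects viable cells.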
A general note: qHTS replaces the single test concentration by a dilution series.

A short description of assay [6]: A CellTox Green Cytotoxicity Assay to monitor cytotoxicity in HEK293 cells - 32 hour (AID 1224881). Note: nearly all actives have a fitted effect of over 40% in size. The method in brief: as §1
A short description of assay [7]: A CellTox Green Cytotoxicity Assay to monitor cytotoxicity in HepG2 cells - 0 hour (AID 1224882). Note: nearly all actives have a fitted effect of over 35% in size. The method in brief:
as §2

The nature of assay [8]: A CellTox Green Cytotoxicity Assay to monitor cytotoxicity in HepG2 cells - 32 hour (AID 1224883). Note: nearly all actives have a fitted effect of over 50% in size. The method in brief:
as §2

Assay [9] is described as follows: A CellTox Green Cytotoxicity Assay to monitor cytotoxicity in HEK293 cells - 8 hour (AID 1224884). Note: nearly all actives have a fitted effect of over 35% in size. A digest of the protocol:
as §1

Assay [10] in a line: qHTS RealTime-Glo MT Cell Viability Assay in HepG2 cells - 16 hour (AID 1224885). Note: nearly all actives have a fitted effect of over 50% in size. A digest of the protocol:
as §3

Assay [11] is described as follows: qHTS RealTime-Glo MT Cell Viability Assay in HEK293 cells - 24 hour (AID 1224886). Note: nearly all actives have a fitted effect of over 50% in size. Note: potency is the fitted concentration of half-maximal effect. A digest of the protocol: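 Luminescence generated by NanoLuc from substrate produced by living HEK293 cells served as the viability signal. Each value reflects the reading at its stated time point during continuous 40 h compound exposure at 37 C.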
Assay [12] is described as follows: qHTS RealTime-Glo MT Cell Viability Assay in HEK293 cells - 8 hour (AID 1224887). Note: top concentration of the series differs between compounds; nearly all actives have a fitted effect of over 50% in size. A digest of the protocol: as §4
Assay [13] is described as follows: A CellTox Green Cytotoxicity Assay to monitor cytotoxicity in HEK293 cells - 16 hour (AID 1224888). Note: nearly all actives have a fitted effect of over 35% in size. A digest of the protocol: as §1
Assay [14] can be described thus: qHTS RealTime-Glo MT Cell Viability Assay in HepG2 cells - 0 hour (AID 1224889). Note: nearly all actives have a fitted effect of over 50% in size. The method in brief: as §3
Assay [15] is described as follows: A CellTox Green Cytotoxicity Assay to monitor cytotoxicity in HepG2 cells - 8 hour (AID 1224890). Note: nearly all actives have a fitted effect of over 45% in size. A digest of the protocol:
as §2

Assay [16] is described as follows: qHTS assay to identify small molecule antagonists of the androgen receptor (AR) signaling pathway using the MDA cell line in the presence of 0.5 nM R1881 - cell viability counter screen (AID 1259242). Note: nearly all actives have a fitted effect of over 45% in size. A digest of the protocol:
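Fluorescence from CellTiter-Fluor, which reports protease activity of live cells, was read 30 min after reagent addition to MDA-kb2 cells that had been incubated 16 hr with compound and 0.5 nM R1881.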

Assay [17] concerns the target Estrogen receptor (Homo sapiens) (UniProt P03372). The assay is described as follows: qHTS assay to identify small molecule antagonists of the estrogen receptor alpha (ER-alpha) signaling pathway using the BG1 cell line in the presence of 0.1 nM 17-beta-estradiol (AID 1259244). Note: nearly all actives have a fitted effect of over 50% in size. Note: potency is the fitted concentration of half-maximal effect. A digest of the protocol:
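Quantitative high-throughput screen in VM7Luc4E2 cells: compound plus 0.1 nM E2 (final), 22 h, 37C, 5% CO2; ONE-Glo added, 30 min room temperature, luminescence measured.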

Assay [18] is described as follows: qHTS assay to identify small molecule antagonists of the estrogen receptor alpha (ER-alpha) signaling pathway using the BG1 cell line in the presence of 0.1 nM 17-beta-estradiol - cell viability counter screen (AID 1259241). Note: nearly all actives have a fitted effect of over 40% in size. The method in brief: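 CellTiter-Fluor read (30 min, 37C) on ER-alpha/ERE-luc VM7Luc4E2 cells; 22 hr compound treatment; agonist 0.1 nM E2 final; same-well multiplex.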

Assay [19] in a line: A CellTox Green Cytotoxicity Assay to monitor cytotoxicity in HepG2 cells - 24 hour (AID 1224878). Note: nearly all actives have a fitted effect of over 45% in size. A digest of the protocol: as §2
The target in assay [20] is Androgen receptor (Homo sapiens) (UniProt P10275). The assay is described as follows: qHTS assay to identify small molecule antagonists of the androgen receptor (AR) signaling pathway using the MDA cell line in the presence of 0.5 nM R1881 (AID 1259243). Note: nearly all actives have a fitted effect of over 50% in size. A digest of the protocol: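 Inhibition of R1881 (0.5 nM final) induced reporter signal was measured in human MDA-kb2 cells; note the MMTV promoter also responds to GR. Exposure lasted 16 hr at 37C.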
Chain of Androgen receptor (Homo sapiens) (P10275 whole entry, looked up): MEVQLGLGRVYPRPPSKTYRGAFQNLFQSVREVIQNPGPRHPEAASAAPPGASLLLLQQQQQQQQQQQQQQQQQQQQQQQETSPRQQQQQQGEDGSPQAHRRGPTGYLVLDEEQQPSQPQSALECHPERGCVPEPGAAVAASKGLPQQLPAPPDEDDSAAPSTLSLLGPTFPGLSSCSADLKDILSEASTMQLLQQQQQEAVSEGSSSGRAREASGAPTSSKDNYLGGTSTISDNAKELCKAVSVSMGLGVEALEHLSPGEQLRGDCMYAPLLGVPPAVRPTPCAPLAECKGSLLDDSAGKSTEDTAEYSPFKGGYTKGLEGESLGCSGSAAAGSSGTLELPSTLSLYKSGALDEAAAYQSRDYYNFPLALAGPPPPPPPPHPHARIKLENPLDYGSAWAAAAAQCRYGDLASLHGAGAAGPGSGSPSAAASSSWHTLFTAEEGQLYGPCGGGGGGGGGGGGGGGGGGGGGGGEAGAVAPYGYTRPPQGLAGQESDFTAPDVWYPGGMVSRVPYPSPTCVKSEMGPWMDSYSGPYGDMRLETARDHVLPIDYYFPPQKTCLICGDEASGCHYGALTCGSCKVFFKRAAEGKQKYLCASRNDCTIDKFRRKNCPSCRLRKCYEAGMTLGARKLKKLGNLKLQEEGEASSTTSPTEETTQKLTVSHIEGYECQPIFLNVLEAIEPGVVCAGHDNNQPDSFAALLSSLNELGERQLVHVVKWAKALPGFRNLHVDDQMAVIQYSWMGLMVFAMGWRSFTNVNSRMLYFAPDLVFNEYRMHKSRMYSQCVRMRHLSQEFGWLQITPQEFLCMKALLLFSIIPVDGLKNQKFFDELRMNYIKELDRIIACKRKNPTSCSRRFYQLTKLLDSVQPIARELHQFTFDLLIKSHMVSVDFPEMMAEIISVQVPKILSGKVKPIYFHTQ

Chain of Estrogen receptor (Homo sapiens) (P03372 whole entry, looked up): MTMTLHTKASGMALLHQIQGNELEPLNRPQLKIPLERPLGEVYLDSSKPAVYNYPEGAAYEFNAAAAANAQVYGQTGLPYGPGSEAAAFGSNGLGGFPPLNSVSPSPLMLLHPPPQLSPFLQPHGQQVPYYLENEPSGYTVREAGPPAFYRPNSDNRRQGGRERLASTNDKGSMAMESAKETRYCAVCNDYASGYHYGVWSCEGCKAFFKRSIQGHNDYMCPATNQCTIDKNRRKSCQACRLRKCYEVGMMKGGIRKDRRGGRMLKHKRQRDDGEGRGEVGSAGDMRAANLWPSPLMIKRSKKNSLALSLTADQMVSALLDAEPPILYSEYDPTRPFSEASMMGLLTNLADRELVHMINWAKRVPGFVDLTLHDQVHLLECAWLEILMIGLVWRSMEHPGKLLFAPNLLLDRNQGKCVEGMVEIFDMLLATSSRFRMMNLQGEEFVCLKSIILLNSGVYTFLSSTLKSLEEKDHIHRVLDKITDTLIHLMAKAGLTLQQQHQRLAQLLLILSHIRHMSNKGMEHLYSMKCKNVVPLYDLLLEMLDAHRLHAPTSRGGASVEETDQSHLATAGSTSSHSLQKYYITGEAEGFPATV

For `Cc1ccc2oc(=O)ccc2c1`, the Potency entry in assay [1], in assay [2], in assay [4], in assay [5], in [6] and in [8] was “inactive” each time. Moreover, the Potency entry in assay [11], in [12], in assay [14], in [15] and in assay [17] was “inactive” each time. Also, the outcome in [3], in [7], in [9], in [10], in assay [13] and in assay [16] was inactive.
In the case of `CCCCCCCC(=O)OC`, the Potency result in [1], in assay [2], in assay [4], in [5], in [6] and in assay [8] was “inactive” throughout. Besides, the Potency entry in [11], in assay [12], in [14], in [15], in [18] and in assay [17] was “inactive” in each case. The outcome in assay [3], in [9], in [10], in assay [13] and in assay [16] was inactive.
`Oc1cccc2ccccc12`: the Potency result in assay [2], in assay [19], in assay [4], in [5], in assay [6] and in assay [8] was “inactive” in each case. Besides, the Potency entry in assay [11], in [12], in assay [14], in assay [15] and in assay [18] was “inactive” in each case. Further, the call in [3], in assay [7], in assay [9], in [10] and in assay [13] was inactive.
On to `OCCOCCN1CCN(C2=Nc3ccccc3Sc3ccccc32)CC1`, for which the Potency result in assay [1], in [2], in assay [4], in assay [5], in assay [6] and in assay [8] was “inactive” in each case. Besides, the Potency result in assay [11], in [12], in assay [14], in assay [15] and in assay [18] was “inactive” in each case. Moreover, the compound was called inactive in assay [3], in assay [9], in assay [10] and in [13].
For `Cc1cccnc1`, the Potency entry in assay [2], in assay [19], in [4], in [5], in assay [6] and in [8] was “inactive” in each case. The Potency result in assay [11], in assay [12], in assay [14], in assay [15] and in assay [18] was “inactive” throughout. For the same compound, the result in [3], in assay [7], in [9], in assay [10], in assay [13] and in assay [16] was inactive.
`CC(C)(N)CO`: the Potency entry in assay [1], in assay [2], in [4], in [5], in [6] and in [8] was “inactive” throughout. For the same compound, the Potency entry in assay [11], in [12], in assay [14], in assay [15], in assay [18] and in [17] was “inactive” in each case. In addition, the outcome in assay [3], in assay [9], in assay [10] and in [13] was inactive.
With `COc1ccc(Cl)cc1C(=O)NCCc1ccc(S(=O)(=O)NC(=O)NC2CCCCC2)cc1`, the Potency result in [1], in assay [2], in assay [19], in assay [4], in assay [6] and in assay [8] was “inactive” throughout. Besides, the Potency result in [11], in assay [12], in [15] and in assay [18] was “inactive” each time. Further, the call in assay [3], in [7], in [9], in [10] and in assay [13] was inactive.
As to `C=C(C)C(=O)Nc1ccc(Cl)c(Cl)c1`, the Potency entry in [1], in assay [2], in [19], in [4], in assay [5] and in assay [6] was “inactive” throughout. Also, the Potency entry in [8], in [14], in [15] and in assay [18] was “inactive” in each case. Moreover, the call in assay [3], in [9], in assay [10], in [13] and in assay [16] was inactive. Moreover, the Potency is 19.7 µM (active) and 21.8 µM (active) in assay [11]; 69.3 µM (active) in assay [17].
With `CCCC(C)=O`, the Potency entry in [1], in assay [2], in assay [4], in assay [5], in assay [6] and in assay [8] was “inactive” each time. Further, the Potency result in assay [11], in [12], in assay [14], in assay [15] and in [18] was “inactive” throughout. The compound was called inactive in assay [3], in [9], in assay [10] and in [13].
As to `CC(O)COCC(C)O` (stereo unspecified), the Potency entry in assay [1], in assay [2], in assay [4], in assay [5], in assay [6] and in [8] was “inactive” each time. For the same compound, the Potency entry in assay [11], in assay [12], in assay [14], in assay [15] and in assay [17] was “inactive” in each case. Moreover, the result in assay [3], in assay [7], in assay [9], in assay [10] and in assay [13] was inactive.
In the case of `CN(C)CCC(c1ccc(Cl)cc1)c1ccccn1` (stereo unspecified), the Potency result in [2], in assay [19], in [4], in assay [5], in assay [6] and in [8] was “inactive” throughout. Moreover, the Potency entry in assay [11], in [12], in assay [14] and in [15] was “inactive” each time. In addition, the call in [3], in [7], in [9], in assay [10] and in assay [13] was inactive.
`O=[N+]([O-])c1ccc(/C=C/c2ccc([N+](=O)[O-])cc2S(=O)(=O)O)c(S(=O)(=O)O)c1`: the Potency result in assay [1], in [2], in assay [19], in [4], in assay [5] and in assay [6] was “inactive” in each case. The Potency entry in [8], in [11], in assay [12], in [14], in assay [15] and in assay [17] was “inactive” in each case. The compound was called inactive in assay [3], in assay [9], in assay [10], in assay [13] and in assay [16].
`O=C(O)CC(C(=O)O)C(CC(=O)O)C(=O)O` (stereo unspecified): the Potency result in assay [1], in assay [2], in [4], in assay [5], in assay [6] and in assay [8] was “inactive” in each case. In addition, the Potency result in assay [11], in assay [12], in assay [14], in [15] and in assay [17] was “inactive” each time. Besides, the result in [3], in assay [7], in assay [9], in [10] and in assay [13] was inactive.
Consider `CC(=O)CC(=O)Nc1ccccc1`, for which the Potency result in [1], in [2], in [4], in assay [5], in assay [6] and in assay [8] was “inactive” in each case. Besides, the Potency result in assay [11], in assay [12], in assay [14] and in assay [15] was “inactive” throughout. In addition, the call in assay [3], in assay [9], in assay [10], in [13] and in assay [16] was inactive.
Regarding `CCCCCCCCCCCCOCCO`, the Potency result in assay [1], in assay [2], in assay [4], in assay [5], in assay [6] and in [8] was “inactive” throughout. In addition, the Potency result in assay [11], in [12], in assay [14], in [15], in assay [18] and in assay [20] was “inactive” in each case. Further, the call in assay [3], in [9], in [10], in assay [13] and in [16] was inactive.
Take `O=C1CCC(N2C(=O)c3ccccc3C2=O)C(=O)N1` (stereo unspecified): the Potency result in assay [2], in assay [19], in assay [4], in assay [5], in assay [6] and in [8] was “inactive” each time. In addition, the Potency result in [11], in assay [12], in assay [14] and in [15] was “inactive” each time. Besides, the compound was classed as inactive in [3], in assay [7], in assay [9], in [10] and in assay [13].
